Here are results for 15 molecules from PubChem BioAssay (NCATS).

Several values for one entry are separate records, joined by “and”; a condition that tells them apart may be missing. Equal entries are not always repeated. Inconclusive results are not listed. Values without a mark were called inactive. Activity calls are given as the source filed them. Unless noted, calls come from the whole dose curve; as a rule, active = well fitted curve in the direction sought with a large enough effect; inconclusive = small, poorly fitted or top-dose-only effect, or another doubt; inactive = no such curve, though single readings can be large; an effect the other way counts as inactive or inconclusive.
Potency is the fitted concentration of half-maximal effect.

Sequence of Cytochrome P450 2D6 (Homo sapiens) (P10635 whole entry, looked up): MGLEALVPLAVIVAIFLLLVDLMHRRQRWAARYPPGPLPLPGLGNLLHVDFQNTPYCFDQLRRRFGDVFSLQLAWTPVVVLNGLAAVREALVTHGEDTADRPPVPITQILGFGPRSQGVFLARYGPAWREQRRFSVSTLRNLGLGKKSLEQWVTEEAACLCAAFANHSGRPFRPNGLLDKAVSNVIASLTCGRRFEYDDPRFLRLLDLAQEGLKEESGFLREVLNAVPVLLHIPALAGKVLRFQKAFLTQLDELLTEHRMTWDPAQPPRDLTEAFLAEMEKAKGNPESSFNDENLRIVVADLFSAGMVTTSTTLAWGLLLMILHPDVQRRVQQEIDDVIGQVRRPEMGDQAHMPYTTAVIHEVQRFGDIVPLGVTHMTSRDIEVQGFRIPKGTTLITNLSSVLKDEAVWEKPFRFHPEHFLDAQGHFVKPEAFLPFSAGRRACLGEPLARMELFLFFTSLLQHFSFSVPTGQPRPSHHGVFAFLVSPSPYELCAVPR
Sequence of Cytochrome P450 2C9 (Homo sapiens) (P11712 whole entry, looked up): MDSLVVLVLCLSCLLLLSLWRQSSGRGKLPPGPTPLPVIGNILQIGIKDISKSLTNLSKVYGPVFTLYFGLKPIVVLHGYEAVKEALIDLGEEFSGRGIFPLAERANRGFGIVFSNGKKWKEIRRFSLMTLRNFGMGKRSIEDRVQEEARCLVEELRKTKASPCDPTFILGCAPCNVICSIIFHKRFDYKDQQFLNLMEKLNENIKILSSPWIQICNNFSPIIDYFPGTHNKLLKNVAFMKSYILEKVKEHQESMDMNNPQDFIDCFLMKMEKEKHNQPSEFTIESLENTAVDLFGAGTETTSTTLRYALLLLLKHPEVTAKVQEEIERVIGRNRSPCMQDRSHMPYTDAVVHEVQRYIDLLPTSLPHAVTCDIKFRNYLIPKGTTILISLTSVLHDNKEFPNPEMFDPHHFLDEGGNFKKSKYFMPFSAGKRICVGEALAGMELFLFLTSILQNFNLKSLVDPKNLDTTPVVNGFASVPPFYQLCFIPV

One test deals with Calcium and integrin-binding protein 1 (Homo sapiens) (UniProt Q99828). The test is described as follows: Primary qHTS for Identification of Calcium Integrin Binding Protein 1 (CIB1) Competitor (AID 1508620).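 For activity change, negative = inhibition: GST tagged CIB1 binding a fluorescein labelled alphaIIb integrin peptide tracer; top concentration of the series differs between compounds; % is set by controls: 0 for no effect and ±100 for the full control effect.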 The settings on record: CIB1-GST / FITC-alphaIIb peptide fluorescence polarization; series mostly up to 114 µM; activity change, negative = inhibition: at the top concentration. The procedure, abridged: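 Fluorescence polarization competition: CIB1-GST (1 uM final) preincubated with compound 15 min at room temperature, then FITC-labeled alphaIIb peptide (100 nM final) added for another 15 min. Polarization read at Ex 480/Em 540.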
Sequence of Calcium and integrin-binding protein 1 (Homo sapiens) (Q99828 whole entry, looked up): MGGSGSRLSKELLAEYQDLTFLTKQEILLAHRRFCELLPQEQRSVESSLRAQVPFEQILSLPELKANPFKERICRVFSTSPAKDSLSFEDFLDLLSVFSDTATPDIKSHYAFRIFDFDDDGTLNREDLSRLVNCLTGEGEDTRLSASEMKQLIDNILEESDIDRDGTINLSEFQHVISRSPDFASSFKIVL
Take `C/C=C(\C)C(=O)O[C@@H]1[C@@H](C)[C@]2(O)[C@@H]3C=C(C)C(=O)[C@H]3CC(CO)=C[C@H]2C2C(C)(C)[C@@]21OC(=O)C(C)CC` (stereo partly specified): the “activity change, negative = inhibition” value is 3.1% [at 57.7 µM].

With `COc1cc(/C=C2\CC[C@H]3COC[C@@H](c4cc(F)c(F)c(F)c4)N3C2=O)ccc1-n1cnc(C)c1`, the “activity change, negative = inhibition” value is 3.96%.

As for `C=CCC1=C[C@]2(OC)[C@H](C)[C@@H](c3ccc4c(c3)OCO4)O[C@]2(OC)CC1=O`, the “activity change, negative = inhibition” value is -7.86% [at 57.7 µM].

On to `CCOC(=O)[C@@]1(CCCCCCOc2ccc(Cl)cc2)CO1`, for which the “activity change, negative = inhibition” value was 1.22% [at 57.7 µM].

For the molecule `CC(=O)OCC(=O)[C@@]12O[C@@H]1C[C@H]1[C@@H]3CC=C4C[C@@H](O)CC[C@]4(C)[C@H]3CC[C@@]12C`, the “activity change, negative = inhibition” value was 0.604%.

As for `C/C=C/C1=CC2=C(CO1)C(=O)C(C)(OC(=O)c1c(C)cc(O)cc1OC)C(O)C2` (stereo unspecified), the “activity change, negative = inhibition” value is -3.5% [at 57.7 µM].

On to `O=C(O)CSc1cc(NS(=O)(=O)c2ccc(Br)cc2)c2ccccc2c1O`, for which the Potency is 44.7 µM (active).

In the case of `COc1cc(O)cc(/C=C/c2cccc(O)c2)c1`, the “activity change, negative = inhibition” value was 3.13%.

For a further test, the target named is Cytochrome P450 2D6 (Homo sapiens) (UniProt P10635). The test is described as follows: Cytochrome P450 family 2 subfamily D member 6 (CYP2D6) small molecule antagonists: luciferase biochemical (cell-free) qHTS assay (AID 1645840; active = well fitted curve in the direction sought with a large enough effect in the repeat runs; an effect the other way counts as inactive or inconclusive; note: nearly all actives have a fitted effect of over 55% in size; for activity change, negative = inhibition: % is set by controls: 0 for no effect and ±100 for the full control effect). The conditions noted are these: P450-Glo CYP2D6 enzyme, luciferin luminescence, 1 h; series mostly up to 57.4 µM; activity change, negative = inhibition: at the top concentration. The procedure, abridged:
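P450-Glo luminescent screen: recombinant CYP2D6 enzyme–proluciferin substrate mix preincubated with compound 10 min at room temperature, then NADPH regeneration added for 1 h at room temperature. Detection reagent added for 20 min; luciferin light read as relative luminescence units.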
For orientation: In qHTS, concentration-response curves come from the screen itself.
Turning to `CCC1C(=O)N(C)c2cnc(Nc3ccc(C(=O)NC4CCN(C)CC4)cc3OC)nc2N1C1CCCC1` (stereo unspecified), the “activity change, negative = inhibition” value is -18.6%.

For the molecule `COc1nc2ccc(Br)cc2cc1[C@@H](c1ccccc1)[C@@](O)(CCN(C)C)c1cccc2ccccc12`, the Potency was 7.56 µM (active).

Take `CN[C@H]1CC[C@@H](c2ccc(Cl)c(Cl)c2)c2ccccc21`: the Potency is 2.19 µM (active).

Take `N#Cc1ccc(Nc2nc(-c3ccc(O)cc3O)cs2)cc1C(F)(F)F`: the Potency was 5.35 µM (active).

A further test has as its target Cytochrome P450 2C9 (Homo sapiens) (UniProt P11712). The test is described as follows: Cytochrome P450 family 2 subfamily C member 9 (CYP2C9) small molecule antagonists: luciferase biochemical (cell-free) qHTS assay (AID 1645842; active = well fitted curve in the direction sought with a large enough effect in the repeat runs; an effect the other way counts as inactive or inconclusive; note: nearly all actives have a fitted effect of over 55% in size). The conditions noted are these: P450-Glo CYP2C9 enzyme assay, luciferin luminescence; series mostly up to 57.4 µM; activity change, negative = inhibition: at the top concentration. In short, it runs like this: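 Luminescence, after 20 min with luciferin detection reagent, reflected CYP2C9 turnover during a 1 h NADPH-driven reaction at 37C. Enzyme-substrate mix contained 0.4% bovine serum albumin and was preincubated with compound 10 min at room temperature.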
For the molecule `CCC1C(=O)N(C)c2cnc(Nc3ccc(C(=O)NC4CCN(C)CC4)cc3OC)nc2N1C1CCCC1` (stereo unspecified), the Potency is 2.13 µM (active).

Turning to `COc1nc2ccc(Br)cc2cc1[C@@H](c1ccccc1)[C@@](O)(CCN(C)C)c1cccc2ccccc12`, the Potency is 3.79 µM (active).

Take `CN[C@H]1CC[C@@H](c2ccc(Cl)c(Cl)c2)c2ccccc21`: the Potency was 15.5 µM (active).

Regarding `Oc1cccc(-c2c3nc(c(-c4cccc(O)c4)c4ccc([nH]4)c(-c4cccc(O)c4)c4nc(c(-c5cccc(O)c5)c5ccc2[nH]5)CC4)C=C3)c1`, the Potency was 11 µM (active).

Consider `N#Cc1ccc(Nc2nc(-c3ccc(O)cc3O)cs2)cc1C(F)(F)F`, for which the Potency was 1.69 µM (active).

Tested on in a further test: not listed separately
The test can be described thus: Primary qHTS for inhibitors of nuclear receptor binding SET domain protein 2 (NSD2) in an isogenic RCH-ACV NSD2 p.E1099K mutant (9B) (AID 1645876). For activity change, negative = viability loss: % is set by controls: 0 for no effect and ±100 for the full control effect. Note: nearly all actives have a fitted effect of over 70% in size. The conditions noted are these: RCH-ACV NSD2 E1099K (9B) viability, CellTiter-Glo, 72 h; series mostly up to 44.9 µM; activity change, negative = viability loss: at the top concentration.
In the case of `CCC1C(=O)N(C)c2cnc(Nc3ccc(C(=O)NC4CCN(C)CC4)cc3OC)nc2N1C1CCCC1` (stereo unspecified), the Potency was 0.0073 µM (active).

Turning to `Cn1sc(=O)n(Cc2ccccc2)c1=O`, the Potency is 7.28 µM (active) and 18.4 µM (active).

Take `CN[C@H]1CC[C@@H](c2ccc(Cl)c(Cl)c2)c2ccccc21`: the Potency was 6.68 µM (active) and 9.34 µM (active).

Take `Oc1cccc(-c2c3nc(c(-c4cccc(O)c4)c4ccc([nH]4)c(-c4cccc(O)c4)c4nc(c(-c5cccc(O)c5)c5ccc2[nH]5)CC4)C=C3)c1`: the Potency was 8.41 µM (active).

As to `N#Cc1ccc(Nc2nc(-c3ccc(O)cc3O)cs2)cc1C(F)(F)F`, the Potency is 16.3 µM (active).

Turning to `O=C(c1ccccc1)c1c(O)cc(O)cc1O[C@@H]1O[C@H](CO)[C@@H](O)[C@H](O)[C@H]1O`, the “activity change, negative = viability loss” value was -11.9%.

As for `O=C(O)CSc1cc(NS(=O)(=O)c2ccc(Br)cc2)c2ccccc2c1O`, the Potency is 7.28 µM (active).

Tested on in the next test: not listed separately
The test is described as follows: Primary qHTS for inhibitors of nuclear receptor binding SET domain protein 2 (NSD2) in an RCH-ACV wild type WT cells (2C) (AID 1645877). For activity change, negative = cell killing: % is set by controls: 0 for no effect and ±100 for the full control effect. Note: nearly all actives have a fitted effect of over 70% in size. The settings on record: RCH-ACV (leukaemia line) NSD2 WT (2C) viability, CellTiter-Glo, 72 h; series mostly up to 44.9 µM; activity change, negative = cell killing: at the top concentration.
For the molecule `CCC1C(=O)N(C)c2cnc(Nc3ccc(C(=O)NC4CCN(C)CC4)cc3OC)nc2N1C1CCCC1` (stereo unspecified), the Potency was 0.0082 µM (active).

Regarding `COc1nc2ccc(Br)cc2cc1[C@@H](c1ccccc1)[C@@](O)(CCN(C)C)c1cccc2ccccc12`, the Potency was 14.5 µM (active).

For `Cn1sc(=O)n(Cc2ccccc2)c1=O`, the Potency was 2.58 µM (active) and 11.6 µM (active).

In the case of `CN[C@H]1CC[C@@H](c2ccc(Cl)c(Cl)c2)c2ccccc21`, the Potency was 2.66 µM (active) and 9.34 µM (active).

`Oc1cccc(-c2c3nc(c(-c4cccc(O)c4)c4ccc([nH]4)c(-c4cccc(O)c4)c4nc(c(-c5cccc(O)c5)c5ccc2[nH]5)CC4)C=C3)c1`: the Potency is 8.41 µM (active).

As for `O=C(c1ccccc1)c1c(O)cc(O)cc1O[C@@H]1O[C@H](CO)[C@@H](O)[C@H](O)[C@H]1O`, the “activity change, negative = cell killing” value was -17.5%.

With `O=C(O)CSc1cc(NS(=O)(=O)c2ccc(Br)cc2)c2ccccc2c1O`, the Potency was 4.09 µM (active).
